# Data as given in PubChem BioAssay.
# The source made the active and inactive calls.
# What was measured:
# Albumin (Bos taurus) = Albumin (Bos taurus) (UniProt P02769); test: bovine serum albumin binders on microarray, profiling panel, artefact control for SMM control protein annotation, biochemical, small-molecule microarray, Alexa647 label, 635/667 nm fluorescence (AID 1118); conditions: BSA-A647 binding, fluorescence 635 nm, higher = more signal;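 note: score merges 667 nm emission intensity and signal-to-noise per printed compound spot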
# [1] = small-molecule microarray binders of probe aXIP, primary screen, biochemical, NeuroSMM set, 635/667 nm fluorescence (AID 1119); conditions: higher = more signal, called active from +8 up or from −8 down;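 note: probe is the protein aXip251-270 applied at 1 µg/mL to compound-printed slides; binding of probe to printed compounds measured as 667 nm fluorescence plus signal to noise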
# [2] = small-molecule binders of probe aNOTCH3, primary screen, biochemical, small-molecule microarray, 635/667 nm fluorescence (AID 1120); conditions: higher = more signal;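 note: probe is a biotin-tagged antibody raised against NOTCH3 rather than NOTCH3 protein; score merges spot fluorescence near 667 nm with spot signal to noise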
# [3] = small-molecule binders of probe aNOTCH2, primary screen, biochemical, small-molecule microarray, 635/667 nm fluorescence (AID 1121); conditions: higher = more signal;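 note: score merges feature fluorescence read at 667 nm with its signal to noise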
# [4] = biological target: Carbonic anhydrase 2 (Homo sapiens) (UniProt P00918); test: CAII small-molecule binders, profiling panel, biochemical, small-molecule microarray, Alexa647-labelled CAII (AID 1122); conditions: CAII-A647 binding fluorescence, higher = more signal
# [5] = COS7 lysate on small-molecule microarray, probe aHis, 635 nm (AID 1123); conditions: COS7 cell lysate, fluorescence, higher = more signal;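 note: z-score combines 667nm fluorescence intensity with signal-to-noise per printed compound spot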
# [6] = compound binding in COS7 lysate, probe aLAP1, primary screen, cell lysate, small-molecule microarray (AID 1124); conditions: probe aLAP1, fluorescence, higher = more signal;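 note: lysate comes from COS7 cells expressing LAP1 and is applied at 0.3 µg/mL; score merges spot fluorescence near 667 nm with signal-to-noise over triplicate slides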
# Sam68 (KHDRBS1) = test: Sam68 small-molecule binders, primary screen, biochemical, small-molecule microarray, 635 nm fluorescence (AID 1125); conditions: small-molecule microarray binding, higher = more signal;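 note: score merges 667 nm channel intensity with signal to noise over triplicate slides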
# [7] = test system: Chordin-like protein 2 (CHRDL2); test: CHRDL2 small-molecule binders, primary screen, biochemical, small-molecule microarray, 635 nm fluorescence (AID 1126); conditions: small-molecule microarray binding, fluorescence 635 nm; higher = more signal;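 note: printed compound slides probed with Chrdl2 protein at 4 µg/mL for 1 h at 4 C; score merges 667 nm emission intensity with signal to noise over three replicate slides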
# [8] = biological target: Concanavalin-A (Canavalia ensiformis) (UniProt P02866); test: ConA small-molecule binders, primary screen, artefact control for SMM control protein annotation, biochemical, small-molecule microarray, Alexa647 label, 635 nm (AID 1127); conditions: ConA-A647 binding fluorescence, higher = more signal;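 note: z combines 667 nm emission intensity with signal-to-noise across three replicate slides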
# Chain of Concanavalin-A (Canavalia ensiformis) (P02866 whole entry, looked up): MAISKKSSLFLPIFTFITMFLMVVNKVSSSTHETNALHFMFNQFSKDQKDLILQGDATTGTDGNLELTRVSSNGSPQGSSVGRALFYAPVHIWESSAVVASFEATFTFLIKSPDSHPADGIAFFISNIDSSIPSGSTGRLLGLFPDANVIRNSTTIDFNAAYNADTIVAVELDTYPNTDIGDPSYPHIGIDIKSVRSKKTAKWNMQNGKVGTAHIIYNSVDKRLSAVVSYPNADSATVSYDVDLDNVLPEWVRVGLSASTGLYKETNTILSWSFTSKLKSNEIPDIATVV
# Chain of Albumin (Bos taurus) (P02769 whole entry, looked up): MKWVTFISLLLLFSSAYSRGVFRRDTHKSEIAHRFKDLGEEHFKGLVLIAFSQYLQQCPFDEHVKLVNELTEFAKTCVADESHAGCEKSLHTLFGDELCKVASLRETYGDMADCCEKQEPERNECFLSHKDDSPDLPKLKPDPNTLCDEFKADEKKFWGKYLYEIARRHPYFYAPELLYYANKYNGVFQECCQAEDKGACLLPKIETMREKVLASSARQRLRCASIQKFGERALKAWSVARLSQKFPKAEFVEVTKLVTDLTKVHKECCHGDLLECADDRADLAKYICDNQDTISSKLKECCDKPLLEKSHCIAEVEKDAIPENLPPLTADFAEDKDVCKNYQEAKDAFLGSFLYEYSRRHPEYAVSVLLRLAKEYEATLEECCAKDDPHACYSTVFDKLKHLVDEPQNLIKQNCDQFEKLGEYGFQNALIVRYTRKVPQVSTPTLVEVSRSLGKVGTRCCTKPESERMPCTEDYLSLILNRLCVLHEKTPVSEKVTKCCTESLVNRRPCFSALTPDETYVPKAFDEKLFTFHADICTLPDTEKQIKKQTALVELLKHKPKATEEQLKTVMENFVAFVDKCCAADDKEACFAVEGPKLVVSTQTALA
Structure (SMILES),composite z-score (Albumin (Bos taurus)),composite Z-score [1],composite z-score [2],composite z-score [3],composite z-score [4],composite z-score [5],composite z-score [6],composite z-score (Sam68 (KHDRBS1)),composite z-score [7],composite z-score [8]
O=C1O[C@@H](c2ccccc2)[C@@H](c2ccccc2)N2[C@@H](c3ccc(O)cc3)[C@]3(C(=O)Nc4ccccc43)[C@@H](C(=O)O)[C@H]12,0.592,1.76 (inactive),-0.0903,-0.1,0.59,1.45,0.448,1.33,-0.903,0.666
O=C1O[C@@H](c2ccccc2)[C@@H](c2ccccc2)N2[C@@H](c3ccc(OCCO)cc3)[C@]3(C(=O)Nc4ccccc43)[C@@H](C(=O)N3CCN(c4ncccn4)CC3)[C@H]12,0.162,0.338 (inactive),0.0824,-0.091,0.403,1.84,0.88,1.3,0.902,1.15
COc1ccc(OC[C@H]2Cc3c(-c4ccccc4)nc4c(c3CO2)CN(CCOc2ccccc2)CC4)cc1,0.445,0.812 (inactive),0.0562,-0.108,0.234,0.678,0.379,1.07,0.419,1.08
CCCC=C(CCC)[C@@H](NC(=O)c1ccc(-c2ccccc2)cc1)c1ccc(C(=O)OC)cc1,0.127,0.0503 (inactive),0.197,0.0382,0.185,2.41,-0.075,1.26,-0.955,0.724
C/C=C\[C@@H](NCc1ccccc1Br)[C@@H](O)Cc1ccccc1,0.099,0.168 (inactive),-0.221,-0.13,-0.263,-0.103,-0.0543,-0.636,-1.02,-0.342
CC(CCN1CCCCc2nc(C)c(C)cc21)=NOC(C)CN1CCCc2nc(C)c(C)cc21 (stereo not given),0.493,1.69 (inactive),0.721,0.153,0.533,1.79,0.257,1.29,1.2,1.14
CCOC(=O)CCN1C(=O)[C@H]2[C@H]3[C@H](O)[C@H](O)CC(=NNC(=O)OCc4ccc(OC)cc4)[C@@H]3CC[C@H]2C1=O,0.0708,0.101 (inactive),-0.153,-0.104,0.244,1.31,-0.239,0.427,0.388,1.09
CCN1C(=O)[C@H]2[C@H]3[C@H](O)[C@H](O)CC(=NOCc4ccccc4)[C@H]3CC[C@H]2C1=O,-0.0796,0.0894 (inactive),0.0258,-0.041,0.336,0.452,0.491,-0.144,0.248,0.21
O=C1O[C@@H](c2ccccc2)[C@@H](c2ccccc2)N2[C@@H](c3ccccc3OCCO)[C@]3(C(=O)Nc4ccc(C#CCCO)cc43)[C@@H](C(=O)O)[C@H]12,0.682,0.215 (inactive),1.14,0.473,0.58,1.51,0.133,1.2,0.553,1.15
CC(C)(C)OC(=O)CC[C@]1(C(=O)NCc2ccccc2)N=C(c2ccc(OCCCO)cc2)O[C@H]1c1ccccc1,0.912,-0.0089 (inactive),0.61,0.0216,0.735,3.07,0.378,1.3,-0.672,1.11
COCC(=C=CC[C@@H](O)c1ccccc1OCCO)CCO,-0.0934,0.493 (inactive),0.0596,-0.0811,0.763,0.994,-0.0546,0.567,0.22,-0.192
CCOC(=O)CCN1C(=O)[C@H]2[C@H]3[C@H](O)[C@H](O)CC(=NOC[C@@H](O)COCc4ccco4)[C@H]3CC[C@H]2C1=O,0.494,-0.0692 (inactive),0.0059,-0.171,0.0762,-0.128,0.0706,1.32,-0.173,0.66
CO[C@@H]1COC(=O)CC=C[C@@H](C)[C@@H]2C=C[C@H](O)[C@@H](COC(=O)[C@H](C)NC(=O)CC=C[C@H]1C)O2,-0.107,0.581 (inactive),-0.0328,-0.164,-0.455,-1,1.27,0.249,1.54,-0.016
O=C1C[C@@H](O)[C@@H](O)[C@@H]2[C@@H]3C(=O)N(c4cccc(Oc5ccccc5)c4)C(=O)[C@@H]3CC[C@@H]12,0.164,-0.397 (inactive),0.0496,0.0364,0.285,0.625,0.318,1.03,0.364,0.899
C[N+](C)(C)CCCCCCNC(=O)[C@@H]1C[C@@H]2C(=O)N3CCC[C@H]3C(=O)N2[C@@H]1c1cccc(OCCO)c1,-0.45,0.372 (inactive),-0.182,-0.205,0.581,1.56,0.338,0.927,0.954,0.743
